From PubChem BioAssay
MCF10A rerep – induces DNA re-replication in MCF 10a normal breast cells; MCF 10A DNA re-replication, Hoechst nuclear intensity, 48 h; Potency, µM (series often up to 46.1 µM), most hits filed as activators; 350,000 compounds, 2.9% hits; AID 624296; also: nearly all actives have a fitted effect of over 50% in size
HT1080 IDH1KD tx – HT-1080 IDH1 knockdown cell toxicity (counter line). HT-1080 IDH1 knockdown viability, ATP luminescence, 48 h. Potency, µM (series often up to 46.1 µM), hits mostly cytotoxic. 360,000 compounds, 2% hits. AID 686971
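Cytotoxicity counter-line: IDH1KD HT-1080, 48 h, CellTiter-Glo. Curves classed by r2, magnitude and activity.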
HT1080-NT tox – kills 2HG-producing HT-1080-NT fibrosarcoma cells; HT-1080-NT fibrosarcoma viability, CellTiter-Glo ATP luminescence, 48 h; Potency, µM (series often up to 46.1 µM), actives largely listed as cytotoxic; AID 686970; 360,000 compounds, 1.6% hits;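 also: NT is the 2HG producing partner of a matched IDH1 knockdown line; nearly all actives have a fitted effect of over 55% in size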
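Luminescent CellTiter-Glo readout after 48 hours of compound exposure at 37 degrees C defined viability of HT-1080-NT cells. Activity was normalized to DMSO wells and cell-free media wells; concentration-response curves were fitted and assigned curve classes.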
KB-V1 cytotox – kills drug-selected multidrug resistant KB-V1 cells; AID 1347076; 400,000 compounds, 3.4% hits; Potency, µM (titrated, usually from 46.1 µM), most hits filed as cytotoxic; KB-V1 MDR cells viability, CellTiter-Glo, 72 h; also: nearly all actives have a fitted effect of over 60% in size
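KB-V1, DMEM (no phenol red) + 10% FBS; cpd pin-transferred, titration series; 72 h, 37 degrees C; CellTiter-Glo, luminescence. Data normalized, curve-fit.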
SW480 rereplic – DNA re-replication induction in SW480 cells | SW480 DNA re-replication, Hoechst DNA content imaging, 48 h | Potency, µM (highest dose often 46.1 µM), usual class: activators | 340,000 compounds, 1.8% hits | AID 624297; also: nearly all actives have a fitted effect of over 55% in size
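Treated cells incubate 48 hr (37 C, 5% CO2), are stained 40 min with Hoechst, and nuclear fluorescence is enumerated; a rise in nuclei with high DNA signal marks re-replication.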
KB-3-1 tox – kills parental KB-3-1 adenocarcinoma cells; KB-3-1 viability, CellTiter-Glo ATP luminescence, 72 h; 400,000 compounds, 1.4% hits; Potency, µM (highest dose often 46.1 µM), most hits filed as cytotoxic; also: nearly all actives have a fitted effect of over 60% in size
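Cells are dispensed, compounds pinned in, plates held at 37 °C for 72 h, then CellTiter-Glo is added and luminescence read after 10 minutes. Cell line: parental KB-3-1 in phenol-red-free DMEM, 10% FBS.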
Of the large screens only hits and unclear results are named; the others gave an inactive call. This is a sample that favours compounds with a hit; in the whole collection about 8% have one here. Calls follow the shape of the dose curve; as a rule, active = well fitted curve in the direction sought with a large enough effect; inconclusive = small, poorly fitted or top-dose-only effect, or another doubt; inactive = no such curve, though single readings can be large; an effect the other way counts as inactive or inconclusive.

Cc1cccc(N2CCN(S(=O)(=O)c3cn(C)c(C)n3)CC2)c1C	KB-V1 cytotox inconclusive (no result: MCF10A rerep, HT1080 IDH1KD tx, HT1080-NT tox, SW480 rereplic)
O=C1C=C(Nc2cccc(Cl)c2)CC(c2ccco2)C1 (stereo not given)	KB-V1 cytotox inconclusive
Cc1cccc(C)c1Nc1c(-c2ccsc2)nc2ncccn12	HT1080 IDH1KD tx inconclusive, KB-V1 cytotox 12µM
CCCCC(=O)OCC(=O)C1(O)Cc2c(O)c3c(c(O)c2C(OC2CC(NC(=O)C(F)(F)F)C(O)C(C)O2)C1)C(=O)c1c(OC)cccc1C3=O (stereo not given)	HT1080 IDH1KD tx 8.2µM, HT1080-NT tox 23µM, KB-3-1 tox inconclusive
Cc1ccc(C)c(NC(=O)NNC(=O)c2cc3ccccc3cc2O)c1	MCF10A rerep 14.6µM
CC(C)CCN1C(=O)CCC1(C)C(=O)NC1CCCCCC1 (stereo not given)	KB-V1 cytotox 18µM
Cc1ccc(N(CC(=O)NC2CCCCC2)C(=O)CCC(=O)Nc2nccs2)cc1	none
Cn1c(/C=N/NC(=O)c2ccccc2)nc2ccccc21	HT1080 IDH1KD tx inconclusive, HT1080-NT tox 10µM, KB-V1 cytotox inconclusive
CC(=O)c1cc(C#N)c(Oc2cccc(C(F)(F)F)c2)nc1C	none
COC(=O)N/N=C/c1cc(C)n(-c2cccc3ccccc23)c1C	MCF10A rerep inconclusive, KB-V1 cytotox 21µM, KB-3-1 tox inconclusive
Cc1[nH]c2ccccc2c1C(=O)Cn1c(=O)oc2ccccc21	HT1080 IDH1KD tx inconclusive, KB-V1 cytotox 16.4µM
Cc1ccc(C)c(NC(=S)NC(NC(=O)/C=C/c2ccccc2)C(Cl)(Cl)Cl)c1 (stereo not given)	MCF10A rerep 2.9µM, HT1080 IDH1KD tx inconclusive, HT1080-NT tox inconclusive, KB-V1 cytotox inconclusive, SW480 rereplic inconclusive, KB-3-1 tox inconclusive
COc1ccccc1N1CCN(c2ncnc3n[nH]c(Br)c23)CC1	HT1080 IDH1KD tx 18µM, HT1080-NT tox inconclusive, KB-V1 cytotox inconclusive, KB-3-1 tox inconclusive (no result: MCF10A rerep, SW480 rereplic)
CC(C)(C)c1ccc(-c2nc3cc(NC(=O)c4cccc(Br)c4)ccc3o2)cc1	KB-V1 cytotox inconclusive (no result: MCF10A rerep, HT1080 IDH1KD tx, HT1080-NT tox, SW480 rereplic)
O=c1c(-c2cc(-c3ccccc3)nc3c2COc2ccc(Cl)cc2-3)coc2ccccc12	KB-V1 cytotox inconclusive (no result: MCF10A rerep, HT1080 IDH1KD tx, HT1080-NT tox, SW480 rereplic)
Nc1ccccc1C#Cc1ccc([N+](=O)[O-])cc1	MCF10A rerep inconclusive, SW480 rereplic inconclusive
CC1CCN(S(=O)(=O)c2ccc3c(c2)oc(=O)n3CC(=O)NC(C)c2ccccc2)CC1 (stereo not given)	KB-3-1 tox inconclusive (no result: MCF10A rerep, HT1080 IDH1KD tx, HT1080-NT tox, SW480 rereplic)
COc1ccccc1-c1nnc(SC/C(O)=C(\C#N)c2nc3ccccc3[nH]2)n1C1CCCCC1	MCF10A rerep inconclusive
S=c1nc[nH]c2c1ncn2-c1ccc(Cl)cc1	KB-V1 cytotox 10.3µM, KB-3-1 tox inconclusive
CC(Sc1nncs1)C(=O)NCC(=O)Nc1ccc(F)c(F)c1F (stereo not given)	none
Cc1cccc(/C=C2\Sc3ccc(C(=O)N4CCCCC4)cc3N(C)C2=O)c1	HT1080-NT tox 18.4µM, KB-V1 cytotox inconclusive
CCC(c1nnnn1-c1ccc2c(c1)OCCO2)N1CCN(c2ncccn2)CC1 (stereo not given)	none (no result: MCF10A rerep, SW480 rereplic)
COc1cc(/C=N/N=C(/N)c2nonc2N)cc(Br)c1OCc1cccc(C)c1	MCF10A rerep inconclusive, HT1080 IDH1KD tx inconclusive, HT1080-NT tox inconclusive
COc1ccc(-n2nnnc2C(c2cccc3ccccc23)N2CCN(C/C=C/c3ccccc3)CC2)cc1 (stereo not given)	none (no result: MCF10A rerep, SW480 rereplic)
CC1(c2nnc(-c3ccccc3)o2)CC(c2ccc(Cl)cc2)=NO1 (stereo not given)	none
COC(=O)c1ccc(NC(=S)N2CCN(Cc3ccccc3OC)CC2)cc1	none
CCOCCCNC(=O)Cn1cnc2sc(C)c(S(=O)(=O)N3CCN(c4ncccn4)CC3)c2c1=O	SW480 rereplic 5.17µM
Nc1nc(=S)ss1	MCF10A rerep 21µM, SW480 rereplic inconclusive
CC(=O)C1=CCC(c2ccccc2F)N(S(=O)(=O)c2ccc(C)cc2)C1 (stereo not given)	HT1080 IDH1KD tx inconclusive, HT1080-NT tox inconclusive (no result: MCF10A rerep, SW480 rereplic)
CCc1ccc(S(=O)(=O)Nc2ccc(-c3nc4cccnc4s3)cc2)s1	MCF10A rerep inconclusive
O=C1C(=O)c2ccccc2C(O)=C1C1CCC(c2ccc(Cl)cc2)CC1 (stereo not given)	MCF10A rerep 0.033µM, HT1080-NT tox inconclusive, KB-V1 cytotox inconclusive, KB-3-1 tox inconclusive
COc1cccc(/C=N/NC(=O)CNC(=O)COc2ccccc2)c1O	HT1080 IDH1KD tx inconclusive, HT1080-NT tox inconclusive, SW480 rereplic 3.3µM
O=C1CCCCN1CCC(=O)N1CCCC(N2CCN(c3ccccc3)CC2)C1 (stereo not given)	none
